Measurements as given in the supplement of paper PMC10849652.
Targets with a hit are over-represented here; the source holds about 8,800 in all. About 0.5% of all pairs of compound and target were hits.

Compound: C/C(=N\NC(=O)C1=CC(=CC=C1)S(=O)(=O)N2CCOCC2)/C3=C(C=CC(=C3)Cl)O
Test: log2 fold change, soluble protein after heating vs DMSO (PISA); higher = thermal stabilisation; K562 lysate, 10 uM; active = over 0.2 and 3.5 SD of the protein, either way, in both replicates (recomputed)
Procedure, shortened: (§1)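 Values give the log-two fold change in thermal stability against solvent controls, from duplicates. Crude K562 extract at 1 mg/mL protein, made by dounce homogenisation in PBS pH 7.4 with 1 mM MgCl2, was treated with 10 μM compound for 30 min. After 3 min heating across 48°C-58°C, aliquots were pooled, adjusted to 0.5% NP-40 at 4°C and centrifuged at 21,000xg for 90 min. The supernatant was measured by TMTpro 16plex LC-MS/MS with channel sums equalised.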

Sequence of UniProt Q5XPI4 (Q5XPI4 whole entry, looked up): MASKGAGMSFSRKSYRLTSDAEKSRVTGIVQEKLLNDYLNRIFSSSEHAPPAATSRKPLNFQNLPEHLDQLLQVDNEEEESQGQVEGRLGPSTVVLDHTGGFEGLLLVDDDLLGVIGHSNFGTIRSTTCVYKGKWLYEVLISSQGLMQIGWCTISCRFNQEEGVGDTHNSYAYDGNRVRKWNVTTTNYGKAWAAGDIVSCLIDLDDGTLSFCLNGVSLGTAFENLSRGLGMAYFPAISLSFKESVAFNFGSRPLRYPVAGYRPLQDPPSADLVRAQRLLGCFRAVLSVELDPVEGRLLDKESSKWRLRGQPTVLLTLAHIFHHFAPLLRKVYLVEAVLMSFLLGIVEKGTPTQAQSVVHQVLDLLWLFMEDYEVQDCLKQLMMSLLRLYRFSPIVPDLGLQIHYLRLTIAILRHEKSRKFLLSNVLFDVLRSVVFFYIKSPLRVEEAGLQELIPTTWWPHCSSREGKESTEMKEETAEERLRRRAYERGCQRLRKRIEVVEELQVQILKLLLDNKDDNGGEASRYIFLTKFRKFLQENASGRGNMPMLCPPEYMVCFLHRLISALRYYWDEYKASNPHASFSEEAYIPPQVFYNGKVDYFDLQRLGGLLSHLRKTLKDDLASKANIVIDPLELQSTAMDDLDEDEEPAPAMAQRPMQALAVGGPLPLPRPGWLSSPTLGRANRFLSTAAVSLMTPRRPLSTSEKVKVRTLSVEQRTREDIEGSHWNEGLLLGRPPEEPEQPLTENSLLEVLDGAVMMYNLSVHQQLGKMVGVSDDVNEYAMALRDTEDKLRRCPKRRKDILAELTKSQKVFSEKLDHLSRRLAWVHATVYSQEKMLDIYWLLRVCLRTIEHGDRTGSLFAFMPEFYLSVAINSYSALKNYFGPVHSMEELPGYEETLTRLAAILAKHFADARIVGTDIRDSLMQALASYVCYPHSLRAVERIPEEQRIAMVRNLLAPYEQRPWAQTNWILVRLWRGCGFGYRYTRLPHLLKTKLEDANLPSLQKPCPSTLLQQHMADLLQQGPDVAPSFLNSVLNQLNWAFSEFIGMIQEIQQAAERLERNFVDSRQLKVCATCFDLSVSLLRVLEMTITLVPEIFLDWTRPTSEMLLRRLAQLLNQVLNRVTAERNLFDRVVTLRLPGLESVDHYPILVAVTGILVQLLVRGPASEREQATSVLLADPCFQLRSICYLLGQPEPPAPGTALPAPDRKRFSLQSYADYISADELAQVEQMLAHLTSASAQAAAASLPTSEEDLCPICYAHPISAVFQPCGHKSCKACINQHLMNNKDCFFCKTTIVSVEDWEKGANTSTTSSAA
Sequence of UniProt P47736 (P47736 whole entry, looked up): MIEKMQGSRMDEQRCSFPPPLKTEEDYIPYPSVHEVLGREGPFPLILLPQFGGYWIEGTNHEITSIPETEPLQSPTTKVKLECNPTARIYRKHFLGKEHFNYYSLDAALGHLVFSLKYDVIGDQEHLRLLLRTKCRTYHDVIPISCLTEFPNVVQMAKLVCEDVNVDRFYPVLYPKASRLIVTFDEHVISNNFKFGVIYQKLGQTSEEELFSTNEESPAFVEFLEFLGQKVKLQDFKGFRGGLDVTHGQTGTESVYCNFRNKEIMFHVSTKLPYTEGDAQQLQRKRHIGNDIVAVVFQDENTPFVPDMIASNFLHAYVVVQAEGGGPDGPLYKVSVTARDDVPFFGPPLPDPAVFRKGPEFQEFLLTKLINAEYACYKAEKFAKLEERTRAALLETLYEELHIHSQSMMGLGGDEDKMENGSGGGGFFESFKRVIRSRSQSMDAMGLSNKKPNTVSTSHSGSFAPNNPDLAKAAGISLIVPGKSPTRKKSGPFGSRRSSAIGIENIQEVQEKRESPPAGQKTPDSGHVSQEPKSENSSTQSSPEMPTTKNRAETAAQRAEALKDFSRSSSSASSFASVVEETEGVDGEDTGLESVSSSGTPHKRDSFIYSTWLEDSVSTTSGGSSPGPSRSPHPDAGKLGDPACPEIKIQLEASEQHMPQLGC
Sequence of UniProt P78406 (P78406 whole entry, looked up): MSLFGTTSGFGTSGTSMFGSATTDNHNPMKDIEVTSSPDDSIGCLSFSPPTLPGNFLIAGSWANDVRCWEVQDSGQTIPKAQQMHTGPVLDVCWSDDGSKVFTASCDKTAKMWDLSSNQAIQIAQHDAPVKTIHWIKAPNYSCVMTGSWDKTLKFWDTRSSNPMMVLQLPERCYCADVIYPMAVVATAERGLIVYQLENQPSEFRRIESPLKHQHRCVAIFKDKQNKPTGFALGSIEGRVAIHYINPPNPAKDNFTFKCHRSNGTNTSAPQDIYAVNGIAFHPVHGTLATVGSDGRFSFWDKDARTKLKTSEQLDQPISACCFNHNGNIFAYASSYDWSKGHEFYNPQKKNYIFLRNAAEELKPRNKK
Sequence of UniProt Q99708 (Q99708 whole entry, looked up): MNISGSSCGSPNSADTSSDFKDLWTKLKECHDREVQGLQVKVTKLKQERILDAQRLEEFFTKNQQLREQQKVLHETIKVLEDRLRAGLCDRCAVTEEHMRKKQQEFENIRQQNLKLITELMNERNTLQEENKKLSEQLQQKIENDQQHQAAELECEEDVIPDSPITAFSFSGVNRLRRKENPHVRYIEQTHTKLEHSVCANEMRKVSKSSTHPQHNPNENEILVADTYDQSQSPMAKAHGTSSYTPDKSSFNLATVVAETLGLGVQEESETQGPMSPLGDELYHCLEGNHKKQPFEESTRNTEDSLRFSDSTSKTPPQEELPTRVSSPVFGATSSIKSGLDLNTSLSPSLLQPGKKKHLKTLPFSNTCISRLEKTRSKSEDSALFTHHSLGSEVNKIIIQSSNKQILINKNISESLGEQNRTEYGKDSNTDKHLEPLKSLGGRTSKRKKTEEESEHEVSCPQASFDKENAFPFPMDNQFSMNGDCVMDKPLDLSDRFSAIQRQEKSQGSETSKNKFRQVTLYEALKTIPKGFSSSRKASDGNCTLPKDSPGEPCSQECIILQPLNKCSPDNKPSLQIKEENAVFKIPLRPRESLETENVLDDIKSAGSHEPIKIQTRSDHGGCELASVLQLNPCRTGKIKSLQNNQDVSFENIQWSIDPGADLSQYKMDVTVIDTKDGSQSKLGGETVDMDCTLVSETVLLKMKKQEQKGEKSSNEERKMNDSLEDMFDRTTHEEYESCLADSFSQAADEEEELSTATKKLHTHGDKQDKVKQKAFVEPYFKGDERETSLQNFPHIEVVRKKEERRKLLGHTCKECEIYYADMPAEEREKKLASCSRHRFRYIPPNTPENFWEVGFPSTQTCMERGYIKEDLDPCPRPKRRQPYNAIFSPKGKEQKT
Sequence of UniProt Q02094 (Q02094 whole entry, looked up): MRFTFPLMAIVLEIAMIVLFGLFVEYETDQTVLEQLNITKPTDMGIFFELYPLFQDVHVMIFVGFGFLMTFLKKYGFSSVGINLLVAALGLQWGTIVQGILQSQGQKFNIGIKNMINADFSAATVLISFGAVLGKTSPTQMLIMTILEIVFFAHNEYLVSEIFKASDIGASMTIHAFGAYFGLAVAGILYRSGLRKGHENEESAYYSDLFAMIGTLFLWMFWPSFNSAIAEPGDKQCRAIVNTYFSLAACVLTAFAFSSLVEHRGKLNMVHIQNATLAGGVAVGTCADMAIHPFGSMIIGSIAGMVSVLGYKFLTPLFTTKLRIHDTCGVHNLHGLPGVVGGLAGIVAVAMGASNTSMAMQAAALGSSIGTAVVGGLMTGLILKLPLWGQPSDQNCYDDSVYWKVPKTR
Sequence of UniProt Q99442 (Q99442 whole entry, looked up): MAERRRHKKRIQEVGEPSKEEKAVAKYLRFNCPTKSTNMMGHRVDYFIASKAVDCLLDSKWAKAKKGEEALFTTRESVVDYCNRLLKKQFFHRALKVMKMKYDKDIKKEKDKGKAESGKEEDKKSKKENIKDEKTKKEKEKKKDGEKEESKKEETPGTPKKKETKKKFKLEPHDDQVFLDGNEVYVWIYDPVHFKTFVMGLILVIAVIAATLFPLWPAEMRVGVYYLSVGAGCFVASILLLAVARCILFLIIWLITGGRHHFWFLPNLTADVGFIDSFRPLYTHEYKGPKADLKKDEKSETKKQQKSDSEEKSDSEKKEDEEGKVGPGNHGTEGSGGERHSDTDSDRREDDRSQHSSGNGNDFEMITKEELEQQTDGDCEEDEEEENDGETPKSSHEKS
Sequence of UniProt Q6NUQ1 (Q6NUQ1 whole entry, looked up): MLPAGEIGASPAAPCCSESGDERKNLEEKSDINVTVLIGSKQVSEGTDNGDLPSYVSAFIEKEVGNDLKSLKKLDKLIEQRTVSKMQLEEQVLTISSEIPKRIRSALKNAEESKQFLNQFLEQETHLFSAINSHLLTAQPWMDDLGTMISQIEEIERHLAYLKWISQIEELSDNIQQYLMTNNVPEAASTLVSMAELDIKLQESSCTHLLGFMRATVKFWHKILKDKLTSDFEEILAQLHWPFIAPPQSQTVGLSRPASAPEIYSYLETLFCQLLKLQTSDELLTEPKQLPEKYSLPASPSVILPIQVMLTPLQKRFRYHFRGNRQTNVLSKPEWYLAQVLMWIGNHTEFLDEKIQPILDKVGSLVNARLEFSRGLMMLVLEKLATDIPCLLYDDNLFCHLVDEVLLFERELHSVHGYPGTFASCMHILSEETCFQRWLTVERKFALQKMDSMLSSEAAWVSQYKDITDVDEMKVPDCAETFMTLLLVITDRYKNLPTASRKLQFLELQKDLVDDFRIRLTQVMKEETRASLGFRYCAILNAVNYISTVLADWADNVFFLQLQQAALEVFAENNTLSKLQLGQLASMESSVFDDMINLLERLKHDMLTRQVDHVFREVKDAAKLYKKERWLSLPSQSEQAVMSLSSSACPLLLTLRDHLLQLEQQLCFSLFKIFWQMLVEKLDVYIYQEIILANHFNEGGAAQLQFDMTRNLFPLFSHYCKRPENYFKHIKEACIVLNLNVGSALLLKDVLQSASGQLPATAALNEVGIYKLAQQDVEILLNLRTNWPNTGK
Sequence of UniProt P60059 (P60059 whole entry, looked up): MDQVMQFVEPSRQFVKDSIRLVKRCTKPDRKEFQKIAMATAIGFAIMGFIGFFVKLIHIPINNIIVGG
Sequence of UniProt P31949 (P31949 whole entry, looked up): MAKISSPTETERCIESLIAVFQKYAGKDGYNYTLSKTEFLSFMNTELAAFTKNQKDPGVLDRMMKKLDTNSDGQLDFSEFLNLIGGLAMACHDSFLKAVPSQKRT

log2 fold change, inactive:
RDX (UniProt P35241) 0.017, RINT1 (UniProt Q6NUQ1) 0.029, RAB6D (UniProt Q53S08) -0.071, RAD50 isoform 2 (UniProt Q92878) -0.007, RBBP8 isoform 2 (UniProt Q99708) -0.129, R3HCC1 (UniProt Q9Y3T6) -0.118, RHAG (UniProt Q02094) -0.123, SDHA (UniProt P31040) 0.034, SCAF1 (UniProt Q9H7N4) 0.113, SEC61G (UniProt P60059) -0.196, SEC24D isoform 2 (UniProt O94855) 0.04, SCD (UniProt O00767) -0.093, SAR1A (UniProt Q9NR31) -0.112, SEC13 isoform 3 (UniProt P55735) 0.02, SERINC3 (UniProt Q13530) 0.145, RFC4 (UniProt P35249) 0.027, RCOR3 isoform 3 (UniProt Q9P2K3) 0.025, S100A11 (UniProt P31949) 0.034, RRM1 (UniProt P23921) -0.019, RNF123 (UniProt Q5XPI4) 0.016, RAB3IL1 (UniProt Q8TBN0) 0.005, RRAGA (UniProt Q7L523) -0.019, RMC1 (UniProt Q96DM3) -0.056, RAF1 isoform 2 (UniProt P04049) -0.033, SEC16A isoform 5 (UniProt O15027) -0.019, SAMHD1 (UniProt Q9Y3Z3) 0.036, RHOA (UniProt P61586) -0.093, RNF168 (UniProt Q8IYW5) -0.023, RAE1 (UniProt P78406) -0.036, REEP5 (UniProt Q00765) -0.041, RAP1GAP isoform 4 (UniProt P47736) -0.028, RFC2 (UniProt P35250) 0.017, SEC62 (UniProt Q99442) -0.008

Compound: C1=CC(=CC=C1C2=NC3=C(N2)C=C(C=C3)C(=O)N)OC4=CC=C(C=C4)Cl
Test: as above
Procedure, shortened: as §1

log2 fold change, inactive:
RDX (UniProt P35241) 0.014, RINT1 (UniProt Q6NUQ1) -0.01, RAB6D (UniProt Q53S08) 0.054, RAD50 isoform 2 (UniProt Q92878) 0.019, RBBP8 isoform 2 (UniProt Q99708) -0.031, R3HCC1 (UniProt Q9Y3T6) 0.055, RHAG (UniProt Q02094) -0.087, SDHA (UniProt P31040) 0.109, SCAF1 (UniProt Q9H7N4) 0.066, SEC61G (UniProt P60059) -0.111, SEC24D isoform 2 (UniProt O94855) 0.012, SCD (UniProt O00767) 0.027, SAR1A (UniProt Q9NR31) 0.05, SEC13 isoform 3 (UniProt P55735) 0.009, SERINC3 (UniProt Q13530) 0.065, RFC4 (UniProt P35249) -0.033, RCOR3 isoform 3 (UniProt Q9P2K3) 0.022, S100A11 (UniProt P31949) 0.02, RRM1 (UniProt P23921) 0.007, RNF123 (UniProt Q5XPI4) -0.008, RAB3IL1 (UniProt Q8TBN0) -0.021, RRAGA (UniProt Q7L523) 0.001, RMC1 (UniProt Q96DM3) 0.017, RAF1 isoform 2 (UniProt P04049) -0.016, SEC16A isoform 5 (UniProt O15027) 0.025, SAMHD1 (UniProt Q9Y3Z3) 0.004, RHOA (UniProt P61586) 0.049, RNF168 (UniProt Q8IYW5) 0.001, RAE1 (UniProt P78406) 0.014, REEP5 (UniProt Q00765) 0.022, RAP1GAP isoform 4 (UniProt P47736) -0.011, RFC2 (UniProt P35250) -0.059, SEC62 (UniProt Q99442) 0.018

Compound: C1=CC2=C(C=CC(=C2)/C=C\3/C(=O)NC(=NCC4=CC=CS4)S3)N=C1
Test: as above
Procedure, shortened: as §1

log2 fold change, inactive:
RDX (UniProt P35241) -0.023, RINT1 (UniProt Q6NUQ1) 0.012, RAB6D (UniProt Q53S08) -0.025, RAD50 isoform 2 (UniProt Q92878) 0.006, RBBP8 isoform 2 (UniProt Q99708) 0.074, R3HCC1 (UniProt Q9Y3T6) 0.074, RHAG (UniProt Q02094) 0.086, SDHA (UniProt P31040) -0.006, SCAF1 (UniProt Q9H7N4) 0.218, SEC61G (UniProt P60059) 0.032, SEC24D isoform 2 (UniProt O94855) 0.008, SCD (UniProt O00767) 0.056, SAR1A (UniProt Q9NR31) -0.019, SEC13 isoform 3 (UniProt P55735) -0.019, SERINC3 (UniProt Q13530) 0.073, RFC4 (UniProt P35249) -0.027, RCOR3 isoform 3 (UniProt Q9P2K3) 0.009, S100A11 (UniProt P31949) -0.008, RRM1 (UniProt P23921) 0.025, RNF123 (UniProt Q5XPI4) 0.029, RAB3IL1 (UniProt Q8TBN0) 0.024, RRAGA (UniProt Q7L523) -0.065, RMC1 (UniProt Q96DM3) -0.06, RAF1 isoform 2 (UniProt P04049) -0.072, SEC16A isoform 5 (UniProt O15027) -0.016, SAMHD1 (UniProt Q9Y3Z3) 0.015, RHOA (UniProt P61586) -0.093, RNF168 (UniProt Q8IYW5) -0.081, RAE1 (UniProt P78406) 0.046, REEP5 (UniProt Q00765) 0.036, RAP1GAP isoform 4 (UniProt P47736) -0.018, RFC2 (UniProt P35250) -0.017, SEC62 (UniProt Q99442) 0.046
